# Experimental data published in PubChem BioAssay AID493248 (Broad Institute, 2011).
# The campaign covered roughly 2,300 compounds. About 1,400 (61%) were called active. About 7% were inconclusive and are not listed. How the calls were made is not given here. So high a share suggests a set chosen from earlier hits. These entries were drawn from the full list. Potency and affinity values are given separately.
# Biological target: FAD-linked sulfhydryl oxidase ALR (Homo sapiens) (UniProt P55789)
# Assay: inhibitors of human ALR sulfhydryl oxidase, dose response, biochemical, H2O2 detection, luminescence, cherry-pick (AID 493248)
# Conditions: purified ALR, DTT oxidation, H2O2 HRP-luminol luminescence; at 10 µM (top of the series)
# Sequence of FAD-linked sulfhydryl oxidase ALR (Homo sapiens) (P55789 whole entry, looked up): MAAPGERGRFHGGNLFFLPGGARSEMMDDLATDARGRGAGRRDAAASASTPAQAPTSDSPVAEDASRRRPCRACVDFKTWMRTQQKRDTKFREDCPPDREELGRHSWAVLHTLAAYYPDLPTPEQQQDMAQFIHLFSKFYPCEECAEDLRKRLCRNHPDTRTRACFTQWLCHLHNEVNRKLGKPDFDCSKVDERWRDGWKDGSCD
row,Structure (SMILES),"activity change, negative = inhibition"
1,Cc1nc2ccc(Br)cn2c1NC(C)(C)C,15.9%
2,O=C1CSC(c2ccccc2)N1c1ccc([N+](=O)[O-])cc1 (stereo not drawn),-50.9%
3,COc1ccc(C2SCC(=O)N2Cc2ccccc2)cc1 (stereo not drawn),-33.1%
4,Cc1noc(NS(=O)(=O)c2ccc(NC(=O)CCN3C(=O)c4ccccc4C3=O)cc2)c1C,-21.6%
5,O=C(O)CCCC(=O)N1CCN(c2nc(-c3ccccc3)c3ccccc3n2)CC1,-0.988%
6,COc1ccc(N=C2C(=O)Nc3ccccc32)cc1,-24.8%
7,Cc1ccc(N(C(=O)c2cccs2)C2C=CS(=O)(=O)C2)cc1 (stereo not drawn),-56.3%
8,COc1ccc(Nc2nccc(-c3cccc(N)c3)n2)cc1,-11.7%
9,CC1CCC2(CC1)NC(=S)N(c1ccccc1)N2 (stereo not drawn),-28.1%
10,COC(=O)c1sccc1NC(=O)c1cc(C)on1,-8.04%
11,COc1ccc(N2CCN(c3ncccn3)CC2)cc1,-8.28%
12,Cn1c(CNc2ccc(O)cc2)nc2ccccc21,-101%
13,Cc1nn(C)c(Nc2ccc(Br)cc2)c1Br,-46.2%
14,Cc1ccccc1NC(=O)CNc1ccccc1N1CCCCC1,-89.6%
15,COc1ccc(S(=O)(=O)N2CCC(C(=O)Nc3ccccc3N3CCCC3)CC2)cc1OC,-28.9%
16,COC(=O)c1c(NC(=O)CN2CCN(Cc3ccc4c(c3)OCO4)CC2)sc(C)c1C,-8.94%
17,O=C(Nc1ccccc1N1CCCC1)c1cccc(F)c1,-3.33%
18,c1ccc2c(c1)CSc1ccccc1N2,-6.27%
19,CC1CN(C(=O)Nc2ccc3snnc3c2)c2ccccc21 (stereo not drawn),-13.6%
20,CCCCCC(=O)N/N=C/c1ccc(N(C)C)cc1,-20.3%
21,CN(C)c1ccc(/C=N/NC(=O)c2sccc2-n2cccc2)cc1,-99%
22,CN(C)c1ccc(C=Nc2cnn(C)c2C(N)=O)cc1,-35.9%
23,O=C(CNC(=O)c1ccccc1Br)N/N=C/c1ccc(O)cc1,-106%
24,CCn1c(NC(=O)c2ccc(C)cc2)c2ccccc2nc1=O,-48.8%
25,O=Cc1c(Sc2ccccc2)nc2ccccn2c1=O,-18.4%
26,O=C1Oc2ccccc2C(=O)/C1=C\N1CCN(c2ccccc2)CC1,-15.7%

row,Structure (SMILES),"activity change, negative = inhibition"
1,Cc1ccc(S(=O)(=O)Nc2c(O)ccc3ccccc23)cc1,13.8%
2,COc1ccc(OC)c(S(=O)(=O)Nc2cccc3c(O)cccc23)c1,31.7%
3,COc1ccc(C=O)cc1CSc1ccccn1,-11.6%
4,COc1c(OC)c(O)c2c(=O)cc(-c3c(O)cccc3O)oc2c1OC,162%
5,Cc1nc(-c2ccc([N+](=O)[O-])cc2)c(-c2ccccc2)o1,29.9%
6,O=C(CC1C(=O)Nc2ccccc2N1CC(=O)N1CCCC1)Nc1ccc(Br)cc1 (stereo not drawn),-30%
7,CCN(CC)c1ccc2oc(=O)c(C)nc2c1,88.3%
8,O=C(c1cc(C(=O)c2ccco2)cc(C(=O)c2ccco2)c1)c1ccco1,-7.08%
9,O=C(CCNc1cccc(Cl)c1)c1ccco1,-4.82%
10,COc1cc(NCCC(=O)c2cccs2)c(OC)cc1Cl,-89.7%
11,NC(=O)NC1CCCc2c1[nH]c1ccc(Cl)cc21 (stereo not drawn),-12.4%
12,c1ccc2c3c([nH]c2c1)-c1[nH]ncc1CC3,-82.4%
13,COc1ccc(-c2csc(NC(=O)[C@H](C)N3C(=O)C4CC=CCC4C3=O)n2)cc1OC (stereo partly drawn),-58.5%
14,COc1cc(/C=C2\SC(=Nc3ccccc3OC)NC2=O)ccc1O,-53.3%
15,O=C(c1cccc(Cl)c1)C1CCCN(Cc2ccc(N3CCNC3=O)cc2)C1 (stereo not drawn),-1.51%
16,CCC(=O)N1CCN=C1SCc1cccc(F)c1,-25.9%
17,O=C(CN1C(=O)CSC1=O)N1CCCC(Nc2ccc(F)cc2)C1 (stereo not drawn),-78.4%
18,Cc1nc(N2CCN(C)CC2)c2cc(-c3ccccc3)sc2n1,-4.2%
19,COc1cc(C(=O)O)c2c(c1C)OC(=O)c1c(C)cc(O)c(C=O)c1O2,-39.1%
20,CNC(=O)c1csc(-c2ccc(C)cc2)n1,146%
21,CCNc1nc(NCC)nc(N(C)N)n1,-22.3%
22,Cc1cccc(NCc2ccc(N(C)C)cc2)n1,-5.45%
23,CC(C)n1c(NCc2cccs2)nc2ccccc21,-4.15%
24,COc1ccc(O)c(CNc2ccccc2F)c1,-6.08%
25,CC(=O)Nc1ccc(NCc2ccc(C)s2)cc1,-11.5%
26,CC(=O)Nc1ccc(-c2csc(NNC(=O)c3ccccc3)n2)cc1,7.25%

row,Structure (SMILES),"activity change, negative = inhibition"
1,O=C(CN1C(=O)S/C(=C\C=C\c2ccccc2)C1=O)Nc1ccccc1C(=O)O,-58%
2,COc1cc(C(=O)N/N=C/c2cccc(Oc3ccccc3)c2)ccc1O,-2.05%
3,CCN(CC)S(=O)(=O)c1ccc(C(=O)Nc2nnc(CSC)o2)cc1,-25.7%
4,Cc1[nH]n(C(N)=S)c(=O)c1N=Nc1cccc([N+](=O)[O-])c1C,-50.5%
5,Cc1cc(C(=O)Nc2nc3c(s2)CCCC3)no1,-50.2%
6,Cc1cc(C(=O)Nc2sc3c(c2C#N)CCCC3)no1,-53.9%
7,O=C(NCc1n[nH]c(=S)n1-c1ccc(Cl)c(Cl)c1)c1ccc(S(=O)(=O)N2CCCCC2)cc1,15%
8,COc1ccc(C(=O)c2ccc(N(C)C)cc2)c(OC)c1,-4.89%
9,CC(C)C(=O)n1nc(-c2cccnc2)nc1NCc1cccs1,-25.7%
10,C(=C\c1nc2ccccc2[nH]1)/c1ccccc1,-1.44%
11,O=c1[nH]ccc2c(O)cccc12,-103%
12,CC(C)Cc1nc2ccc(N)cc2[nH]1,-1.73%
13,Nc1ccc2nc[nH]c2c1,-12.8%
14,Nc1ccc(-c2nc3ccc([N+](=O)[O-])cc3[nH]2)cc1,31%
15,COc1ccc(N=C2C(=O)N3CCCc4cccc2c43)cc1,-15.6%
16,Cc1ccc(S(=O)(=O)N2CCCC(C(=O)O)C2)s1 (stereo not drawn),5.85%
17,COc1cc(NC(=O)C2CCCN(S(=O)(=O)c3cnc[nH]3)C2)cc(OC)c1 (stereo not drawn),-31%
18,O=C(NCc1ccccc1Cl)C1CCCN(S(=O)(=O)c2cnc[nH]2)C1 (stereo not drawn),20%
19,O=C(NCCc1ccccc1)C1CCCN(S(=O)(=O)c2cnc[nH]2)C1 (stereo not drawn),6.71%
20,N#Cc1c(N)c(C(=O)c2ccccc2)n2c1CCC2,-45.9%
21,N#Cc1c2n(c3c(=O)n(Cc4ccccc4)cnc13)CCCC2,18%
22,COc1ccc(C(=O)NCCNc2nc3ccc(C)cc3cc2C#N)cc1OC,3.56%
23,CN(C)c1ccc(/C=N/Nc2cccc(C(=O)O)c2)cc1,-23.9%
24,O=C(/C(=N/N=C/c1ccc(O)c(O)c1O)c1ccccc1)c1ccccc1,-31.1%
25,CC1CCN(CC(=O)N2c3ccccc3CCc3ccccc32)CC1,2.93%
26,CCC(C)(C)n1nnnc1CN1CCc2ccccc21,23.2%
